# HEK293 tox – Cytotoxic Profiling in HEK 293 Cell Line of Diverse Libraries Using Quantitative High-Throughput Screening. Potency, µM (doses to about 115 µM), for the others: at the top dose activity change, negative = cytotoxicity, hits mostly inhibitors. HEK 293 viability, ATP luminescence (CellTiter-Glo), 48-72 h. AID 1345083, 2018. 6.6% of 94,000 active; further: on the % scale 0 is the no-effect control and ±100 the full control effect; nearly all actives have a fitted effect of over 60% in size
#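 CellTiter-Glo luminescence (cellular ATP) was read after 48 or 72 hr of compound exposure at 37 degree Celsius. Cells were HEK 293 plated at 250 cells/well.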
# Luciferase inh – Firefly luciferase inhibition profiling of diverse chemical library using quantitative high-throughput screening | purified P. pyralis luciferase, luminescence, biochemical | Potency, µM (doses to about 115 µM), actives largely listed as inhibitors | 2.5% of 76,000 active; further: on the % scale 0 is the no-effect control and ±100 the full control effect; nearly all actives have a fitted effect of over 65% in size
#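 FLuc 10nM, D-luciferin 10uM, ATP 10uM, Mg acetate 10mM, Tris acetate pH 7.5, Tween/BSA; cpd qHTS; enzyme added last; CCD luminescence.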
# hNpr1 antagonist – Natriuretic polypeptide receptor (hNpr1) antagonism - Primary qHTS; HEK293 hNpr1 GloSensor cGMP, ANP-stimulated luminescence; Atrial natriuretic peptide receptor 1 (Homo sapiens), P16066; Potency, µM (highest dose often 46.3 µM), without a hit: top-dose activity change, negative = inhibition, hits mostly inhibitors; 1.6% of 76,000 active; AID 1347048, 2019; calls by dose curve; further: on the % scale 0 is the no-effect control and ±100 the full control effect; nearly all actives have a fitted effect of over 60% in size
#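 Compound pre-incubated 30 min at room temperature on GloSensor-loaded HEK293 cells stably carrying hNpr1 and the pGS-40F cGMP biosensor. Stimulation uses hNppA at 0.1 nM final; luminescence is taken at baseline and 20 min post-agonist.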
# GPT2 inhibitor – Primary qHTS assay for inhibitors of Glutamate pyruvate transaminase 2 (GPT2) | Alanine aminotransferase 2 (Homo sapiens), Q8TD30 | Recombinant GPT2, coupled pyruvate oxidase/HRP Amplex Red fluorescence | Potency, µM (titrated, usually from 57.7 µM), without a hit: at the top dose activity change, negative = inhibition, most hits filed as inhibitors | 0.25% of 100,000 active | AID 1671188, 2021; further: on the % scale 0 is the no-effect control and ±100 the full control effect; nearly all actives have a fitted effect of over 60% in size
#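 Fluorescence read-out: pyruvate from GPT2 turnover coupled to pyruvate oxidase, HRP and Amplex Red (0.2mM ThPP, 0.2U/mL PO and HRP, 50uM Amplex final). Substrates 250uM a-KG, 2mM L-alanine; enzyme 10ng/uL; 30 min RT.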
# 3T3 cytotox – Cytotoxic Profiling in NIH 3T3 Cell Line of Diverse Libraries Using Quantitative High-Throughput Screening. Potency, µM (titrated, usually from 96.7 µM), for the others: top-dose activity change, negative = cytotoxicity, hits mostly inhibitors. NIH 3T3 viability, CellTiter-Glo ATP luminescence, 48-72 h. 4.3% of 94,000 active. AID 1345082, 2018; further: on the % scale 0 is the no-effect control and ±100 the full control effect; nearly all actives have a fitted effect of over 55% in size
#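 Cells were seeded at 400 per well, treated with pin-transferred compound, and kept 48 or 72 hr at 37 °C before CellTiter-Glo addition and luminescence imaging of cellular ATP.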
# Npr1 antag conf – Natriuretic polypeptide receptor (hNpr1) antagonism - Confirmation; shares compounds with hNpr1 antagonist; HEK293 hNpr1 cGMP GloSensor luminescence, ANP-stimulated; Potency, µM (doses to about 57.6 µM), for inactives: at the top dose activity change, negative = inhibition, usual class: inhibitors; 76% of 1,400 active; AID 1347044, 2019; calls by dose curve; further: nearly all actives have a fitted effect of over 70% in size
# NPR2 antag – Natriuretic polypeptide receptor (hNpr2) antagonism - Subtype selectivity assay. 67% of 1,400 active. shares compounds with hNpr1 antagonist. HEK293 hNpr2 GloSensor cGMP luminescence, CNP-stimulated. Potency, µM (highest dose often 57.6 µM), inactives show at the top dose activity change, negative = inhibition, actives largely listed as inhibitors; calls by dose curve; further: nearly all actives have a fitted effect of over 70% in size
# Target sequence (P20594 whole entry, looked up): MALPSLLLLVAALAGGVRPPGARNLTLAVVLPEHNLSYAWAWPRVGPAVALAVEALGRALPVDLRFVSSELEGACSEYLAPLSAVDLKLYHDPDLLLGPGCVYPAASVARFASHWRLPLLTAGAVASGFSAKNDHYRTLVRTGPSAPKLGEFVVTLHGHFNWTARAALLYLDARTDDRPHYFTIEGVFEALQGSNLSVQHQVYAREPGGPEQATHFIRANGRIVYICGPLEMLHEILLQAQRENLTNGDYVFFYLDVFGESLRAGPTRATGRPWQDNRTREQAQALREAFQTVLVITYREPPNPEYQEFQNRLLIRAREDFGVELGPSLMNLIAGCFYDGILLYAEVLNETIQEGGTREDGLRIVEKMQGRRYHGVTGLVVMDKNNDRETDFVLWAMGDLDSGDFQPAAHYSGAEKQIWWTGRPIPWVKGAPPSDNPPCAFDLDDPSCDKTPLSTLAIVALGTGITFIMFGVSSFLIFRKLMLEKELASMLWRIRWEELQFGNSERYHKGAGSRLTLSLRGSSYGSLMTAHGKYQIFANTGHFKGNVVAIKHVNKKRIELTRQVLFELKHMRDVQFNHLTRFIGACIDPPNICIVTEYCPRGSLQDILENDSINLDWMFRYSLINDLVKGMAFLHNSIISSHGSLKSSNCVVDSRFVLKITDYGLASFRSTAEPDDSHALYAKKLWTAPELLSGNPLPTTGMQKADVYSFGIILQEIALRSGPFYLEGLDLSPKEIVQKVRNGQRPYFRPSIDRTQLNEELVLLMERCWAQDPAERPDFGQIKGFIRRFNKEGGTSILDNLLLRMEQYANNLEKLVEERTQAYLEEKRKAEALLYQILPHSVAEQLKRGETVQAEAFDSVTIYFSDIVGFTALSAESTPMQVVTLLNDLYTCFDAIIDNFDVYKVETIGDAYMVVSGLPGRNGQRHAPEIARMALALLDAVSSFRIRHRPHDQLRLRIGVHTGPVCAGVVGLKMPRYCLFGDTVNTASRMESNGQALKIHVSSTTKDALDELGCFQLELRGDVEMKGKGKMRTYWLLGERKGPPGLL
# FLuc counter – Natriuretic polypeptide receptor (hNpr1) antagonism - Confirmation firefly luciferase (FLuc) inhibition counterscreen; shares compounds with hNpr1 antagonist; purified FLuc enzyme, luminescence, Km substrate; Potency, µM (doses to about 57.6 µM), without a hit: at the highest dose activity change, negative = inhibition, actives largely listed as inhibitors; 0.7% of 1,400 active; further: 0% is about no effect
# GloSensor cGMP – Natriuretic polypeptide receptor (hNpr1) antagonism - Counterscreen GloSensor control cell line | shares compounds with hNpr1 antagonist | HEK293 GloSensor cGMP, SNP-stimulated, luminescence | Potency, µM (highest dose often 57.6 µM), inactives show at the highest dose activity change, negative = inhibition, actives largely listed as inhibitors | 69% of 1,400 active | AID 1347051, 2019; calls by dose curve; further: on the % scale 0 is the no-effect control and ±100 the full control effect; nearly all actives have a fitted effect of over 70% in size
# * hit, by the source's call; i = inactive; ? = inconclusive; . = no result shown; [ ] = dose if it differs, or a comment. Only some compounds are listed: those with a hit (about 10% of all), similar ones and a draw of the others. Unless noted, the call rests on the fitted dose curve; in most records, active means well fitted curve in the direction sought with a large enough effect; inconclusive means small, poorly fitted or top-dose-only effect, or another doubt; inactive means no such curve, though single readings can be large; an effect the other way counts as inactive or inconclusive. Potency means the concentration at half of the fitted maximal effect.
SMILES,HEK293 tox,Luciferase inh,hNpr1 antagonist,GPT2 inhibitor,3T3 cytotox,Npr1 antag conf,NPR2 antag,FLuc counter,GloSensor cGMP
COC(=O)c1cccc(C(=O)N2CCC(Cc3nc(-c4ccc(F)cc4)no3)CC2)c1,?,i,7.1µM*,i,?,6.1µM*,6.9µM*,-2%,5.4µM*
CN(C)c1cccc(C(=O)Nc2ncc(-c3cccc(F)c3)c3c2OCC3)c1,?,i,-12%[70.6 µM],5%[88.5 µM],?,.,.,.,.
COc1cccc2c1OCC(C(=O)NCCc1noc(-c3ccccc3)n1)C2 (centres undefined),-16%,i,4%,-7%,-19%,.,.,.,.
CCOc1ccc(CC(=O)N2CCC(Cc3nc(-c4ccc(OC)cc4)no3)CC2)cc1OCC,?,i,16µM*,i,?,27µM*,22µM*,0%,24µM*
O=C1c2c(nc(CNCc3cccc(Cl)c3)n2Cc2ccccc2)NCCN1CCOc1ccccc1,?,i,-29%,1%,?,?,?,2%,?
CC1CCC(NC(=O)c2cc3n(n2)CC(c2ccc(Cl)cc2)OC3)CC1 (centres undefined),?,i,-27%,-9%,?,.,.,.,.
Cn1cccc1CN1CCn2c(nn(-c3ccc(Cl)cc3)c2=O)C1,?,.,.,i,?,?,?,14µM*,?
CCC[C@H]1CN(C(=O)c2ccccc2Cc2ccc(C)cc2)C[C@@H]1N,?,i,-30%,i,89µM*,?,?,-1%,-21%
CC1Oc2ccc(NS(=O)(=O)c3cccc(Cl)c3)cc2CN(Cc2ccccc2F)C1=O (centres undefined),50µM*,i,?,-13%,?,?,-27%,3%,-7%
COc1ccc(-c2noc(CC3CCN(C(=O)c4ccc(OC)cc4OC)CC3)n2)cc1,?,i,2.8µM*,2%,?,3.1µM*,4.8µM*,-2%,3.1µM*
Cc1ccc([S+](=O)([O-])N2CCCC(C(=O)N3CCC(c4nc5ccncc5[nH]4)CC3)C2)cc1 (centres undefined),?,.,.,i,?,.,.,.,.
O=C(NC1CCc2nnc(C3CC3)n2CC1)C1CC=CCC1 (centres undefined),-1%,i,4%,0%,-10%,.,.,.,.
O=C(NCCc1ccc(Cl)cc1)c1ccc2nc(-c3cccnc3Cl)oc2c1,?,.,.,i,?,.,.,.,.
O=C(Nc1cc(F)cc(F)c1)N1CCC(CCNC(=O)C2(c3ccccc3)CC2)CC1,50µM*,i,-26%,-18%,32µM*,-19%,-10%,5%,5%
Cc1ccc(-n2nc(C)c([C@H]3C=C[C@@H](OC(=O)Nc4cccc(F)c4)C3)c2C)cc1Cl,?,i,-21%,?,?,.,.,.,.
O=C(c1ccc(F)cc1)N1CCC2(CC1)CC(N(Cc1ccc(F)cc1)C1CC1)CCO2 (centres undefined),?,i,?,i,?,?,?,5%,?
c1csc(-c2ccnc(N[C@H]3CO[C@H]4[C@@H]3OC[C@@H]4NCC3CCCCC3)n2)c1,?,i,7.9µM*,-19%[88.5 µM],32µM*,11µM*,18µM*,1%[86.2 µM],9.9µM*
Cc1ccccc1OCC(=O)NC1CCN(c2cc(-c3ccccc3)[nH]n2)CC1,25µM*,i,11µM*,1%,?,15µM*,22µM*,-2%,11µM*
O=C(Nc1cccc2ccccc12)O[C@@H]1CO[C@H]2[C@@H]1OC[C@@H]2NC(=O)c1ccco1,-19%[172 µM],i,-6%[70.6 µM],-5%[88.5 µM],-15%[138 µM],.,.,.,.
N#Cc1ccc([S+](=O)([O-])N2CCC3(CC2)OCCN(CC2CC2)C3=O)cc1,-22%[172 µM],i,18µM*,-4%[88.5 µM],?,31µM*,?,5%[86.2 µM],28µM*
COc1ccc(-c2noc(CC3CCN(C(=O)c4cc(Cl)ccc4F)CC3)n2)cc1,40µM*,i,7.1µM*,-22%,?,9.7µM*,11µM*,0%,9.7µM*
Cc1ccccc1C(=O)Nc1ccc([C@H]2OCC(=O)N(Cc3ccncc3)[C@@H]2CO)cc1,-9%[172 µM],i,-13%[70.6 µM],i,1%[174 µM],.,.,.,.
Cc1nnc(-c2cc(-c3ccc(CO)cc3)ccn2)n1CCc1ccccc1,?,i,4%[70.6 µM],-6%[88.5 µM],-24%[138 µM],.,.,.,.
Cc1ccc(-n2cc(CN3CCn4nc(C(O)c5nccn5C)cc4C3)cn2)cc1 (centres undefined),-8%,?,6%,?,-23%,.,.,.,.
CC1=C[C@@H](CNC(=O)c2ccccn2)[C@H](C(C)C)C[C@H]1Cc1nnc(-c2ccncc2)o1,22µM*,i,14µM*,-4%[88.5 µM],?,18µM*,22µM*,-1%[86.2 µM],18µM*
COC(=O)[C@@H]1C2CC3c4[nH]c5ccccc5c4CCN3CC2CC[C@@H]1O (some centres undefined),.,.,.,i,.,.,.,.,.
COc1cccc(C(=O)N2CCn3c(nnc3-c3ccc(NC(C)=O)cc3)C2)c1,-6%,.,.,.,-8%,.,.,.,.
CC(C)C(=O)NCC1CN(Cc2ccccc2)C(=O)c2c(ccnc2-c2ccc(OCC(=O)O)cc2)O1 (centres undefined),25µM*,i,5.6µM*,-17%,?,5.4µM*,6.1µM*,3%,4.8µM*
